A short description of this assay: In vitro enzyme assay to detect hydrolysis of chlorophenol red-beta-D-[…] directly proportional to the number of Toxoplasma stably expressing beta-galactosidase. Type of assay: functional, organism-based, Toxoplasma gondii. Details: scale not given: in the data most compounds retested in dose-response had high values.

The structures appear in SMILES notation. Hit rate of the full screen: of about 85,000 compounds, about 440 (0.52%) showed an effect of 50% or more. The sample as a whole holds a higher share of strong results than the screen did.

On to `NC(=O)CC1CCCCN1c1ccc(C(F)(F)F)cn1` (centres undefined), for which the “Percent Effect” value (50 µM) is -10.18%.

`COc1cccc(NC(=O)C(C)Sc2nnnn2C)c1` (centres undefined): where the note is “50 µM”, the “Percent Effect” value stood at -3.512%.

In the case of `CCC(NC(=O)CCC(=O)OC)c1ccccc1` (centres undefined), the “Percent Effect” value (50 µM) was found to be -2.759%.

In the case of `CC(C)Cn1cc(NC(=O)N2CCC(O)C2)cn1` (centres undefined), the “Percent Effect” value (50 µM) was determined as 99.23%.

Take `CNc1oc(-c2ccc(S(=O)(=O)N(C)C)o2)nc1C#N`: the “Percent Effect” value (10 µM) amounted to 44.93%.

Regarding `CCOC(=O)CNC(=O)NCCc1ccc(OC)cc1`, the “Percent Effect” value (50 µM) stood at -17.09%.

Consider `CC1CCC(N2Cc3nc(N)ncc3C2=O)CC1` (centres undefined), for which the “Percent Effect” value (10 µM) was found to be -0.06734%.

With `O=C([C@@H]1CCO[C@@H]2CCN(CC3CC3)C[C@H]21)N1CCCC1`, the “Percent Effect” value (10 µM) is given as -7.409%.

Regarding `CCN1CCCN(C(=O)c2ccccc2COC)CC1`, the “Percent Effect” value (50 µM) is reported as 3.121%.

On to `CN(CC(N)=O)Cc1cccc(C#N)c1`, for which the “Percent Effect” value (50 µM) worked out at -4.421%.

In the case of `CCn1nc(C)c2nc(C(C)C)nc(NCCCn3ccnc3)c21`, the “Percent Effect” value (10 µM) worked out at 76.16%.

For `CN(Cc1noc(C2CC2)n1)C1CCN(Cc2cccc(F)c2F)C1` (centres undefined), the “Percent Effect” value (10 µM) was found to be 67.09%.

As for `CC(C(N)=O)N(C)CCCOc1ccccc1` (centres undefined), the “Percent Effect” value (50 µM) is listed as 9.989%.

Regarding `CC(=O)c1c[nH]c(C(=O)NCc2cccnc2)c1`, for the setting “50 µM”, the “Percent Effect” value is listed as 0.2894%.

For `Cc1nc(NCc2cccnc2)c2c(n1)c(C)nn2C`, the “Percent Effect” value (10 µM) is given as -7.547%.

`Cc1nn(C)c2c(=O)n(C(C)C)c(NCC3CCCO3)nc12` (centres undefined): for the setting “10 µM”, the “Percent Effect” value is 6.206%.

Turning to `CCCNC(=O)c1ccc(CN2CCCC2)cc1`, the “Percent Effect” value (50 µM) amounted to 0.8478%.

As to `COc1c(CNC2(c3ccc(Cl)cc3)CCC2)c(C)nn1C`, the “Percent Effect” value (10 µM) was found to be 7.233%.

As for `CC(C)c1nc2c(n1C)CCN(Cc1cccc(C(N)=O)c1)C2`, the “Percent Effect” value (10 µM) was -1.993%.

On to `CC(C)N1CCCN(c2nc(-c3cccnc3)nc3c2cnn3C)CC1`, for which, where the note is “10 µM”, the “Percent Effect” value was found to be 55.95%.

`CCN(CC)C(=O)c1nnn(Cc2ccccc2)c1OC`: for the setting “10 µM”, the “Percent Effect” value came out at -3.108%.

With `CC(C)CCC(=O)N1CCN(c2ncnc3nc(N)ccc23)CC1`, the “Percent Effect” value (10 µM) is 1.58%.

In the case of `COc1c(N)c(C)nn1C`, the “Percent Effect” value (50 µM) came to 95.49%.

With `CCNC(=O)CNc1noc(C(C)(C)C)n1`, where the note is “50 µM”, the “Percent Effect” value was found to be -18.17%.

Regarding `COC(=O)CCN1CCNC(=O)C1c1cccs1` (centres undefined), the “Percent Effect” value (50 µM) was -1.577%.

Take `CC(=O)NCCCS(=O)(=O)c1ccc(C)cn1`: for the setting “50 µM”, the “Percent Effect” value is reported as -5.9%.

On to `Cn1nc2c(cc1=O)CN(c1ncnc3sccc13)CC2`, for which the “Percent Effect” value (10 µM) was 80.8%.

With `Cc1cc(CNC(=O)CCCN2CCCCC2)ccn1`, the “Percent Effect” value (50 µM) turned out to be -5.389%.

On to `CN(C)CCNCCC(c1ccccc1)C1CCOC(C)(C)C1.O=C(O)C(=O)O` (centres undefined), for which the “Percent Effect” value (10 µM) is listed as -5.061%.

For `COCCCOC1CN(C(=O)c2cc(F)ccc2C)C1`, the “Percent Effect” value (50 µM) was found to be 0.2477%.

Consider `CNC(C)CCNC(=O)c1cc(C)nn1C` (centres undefined), for which, for the setting “50 µM”, the “Percent Effect” value is on record as -4.64%.

`O=S(=O)(NC1CC1)C1CCN(CCc2ccccn2)C1` (centres undefined): the “Percent Effect” value (50 µM) is given as 5.549%.

Consider `CNc1ncc2c(n1)CN(c1cccc(OC)c1)C2=O`, for which the “Percent Effect” value (10 µM) worked out at 69.02%.

Take `COc1ccccc1CC1CCCN(C(=O)c2nccnc2N)C1` (centres undefined): the “Percent Effect” value (10 µM) was -6.18%.

Turning to `CC(C)n1nc2c(cc1=O)CN(c1ncnc3sccc13)CC2`, for the setting “10 µM”, the “Percent Effect” value is given as 1.477%.

`Cn1nnc2c(N3CCCCC3)ncnc21`: the “Percent Effect” value (50 µM) is -0.3233%.

For the compound `OC1(CNCCCn2cc(Cl)cn2)CCCNC1` (centres undefined), the “Percent Effect” value (50 µM) was -11.83%.

As to `Cc1cc(F)ccc1NC(=O)NCC1(O)CCNC1` (centres undefined), under “50 µM”, the “Percent Effect” value is -14.34%.

On to `CC(C)C(=O)N1CCN(CCc2ccccn2)CC1`, for which, for the setting “50 µM”, the “Percent Effect” value was found to be -1.569%.

Take `COC(=O)c1[nH]cc(-c2ccccc2)c1N`: the “Percent Effect” value (50 µM) came to 60.81%.

`N#CC1(NC(=O)C(O)Cc2ccccc2Cl)CCC1` (centres undefined): the “Percent Effect” value (50 µM) worked out at -6.44%.

Turning to `Cn1cc([C@@H]2OCCC[C@H]2CN)cn1`, the “Percent Effect” value (50 µM) is reported as 1.285%.

As to `CNc1ncc2c(n1)CN(Cc1ccc(Cl)cc1)C2=O`, the “Percent Effect” value (10 µM) is reported as -51.17%.

On to `Cc1ccc(Cn2cc(Br)c(NS(C)(=O)=O)n2)cc1`, for which the “Percent Effect” value (10 µM) is 20%.
